# Test results taken from publication PMC7862700, “An all-to-all approach to the identification of sequence-specific readers for epigenetic DNA modifications on cytosine”.
# Columns and labels:
# Test in all cases: DAPPL (digital affinity profiling via proximity ligation, sequencing); 10 mM Tris-HCl pH 7.5, 50 mM NaCl, 1 mM DTT, 4% glycerol, room temperature, 30 min; GST-TFs on glutathione beads, 16-mer random dsDNA library, 0.1% formaldehyde crosslink after washing; high values mean tight binding
# Details in all cases: protein: recombinant; tags: N-terminal GST; dsDNA, one strand shown
# ETV1 = ETV1 (Homo sapiens, UniProt P50549 1-477)
# ETV1, sequence (P50549 whole entry, the tested form may be a part): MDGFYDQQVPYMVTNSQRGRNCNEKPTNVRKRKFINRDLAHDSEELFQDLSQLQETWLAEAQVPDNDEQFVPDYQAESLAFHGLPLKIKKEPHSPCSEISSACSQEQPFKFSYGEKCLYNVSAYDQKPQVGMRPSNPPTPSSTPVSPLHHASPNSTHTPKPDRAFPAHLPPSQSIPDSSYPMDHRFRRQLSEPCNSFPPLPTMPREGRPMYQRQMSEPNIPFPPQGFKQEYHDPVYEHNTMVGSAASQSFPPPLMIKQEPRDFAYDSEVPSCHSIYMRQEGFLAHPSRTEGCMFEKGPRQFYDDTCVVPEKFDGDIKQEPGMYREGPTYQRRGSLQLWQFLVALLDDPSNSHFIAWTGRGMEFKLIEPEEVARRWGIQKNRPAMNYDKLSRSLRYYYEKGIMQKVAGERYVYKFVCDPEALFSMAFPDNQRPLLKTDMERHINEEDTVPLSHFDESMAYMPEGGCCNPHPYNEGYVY
# In short: (§1)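 Binding signal is each hexamer's read frequency for a factor divided by its frequency in the tag-only sample. The factors were GST-fused human transcription factors from yeast, captured on glutathione beads, DNA-barcoded and pooled with that sample. Pools were incubated with 200 nmole of a random double-stranded 16-mer DNA library in Tris/NaCl/DTT/glycerol buffer at room temperature for 30 min, then washed, crosslinked with 0.1% formaldehyde, proximity-ligated with BsaI/T4 ligase (1 h, 37 °C), PCR-amplified and sequenced on an Illumina NextSeq500.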
# ERF = biological target: T1, ERF (Homo sapiens, UniProt P50548 1-548)
# T1 sequence: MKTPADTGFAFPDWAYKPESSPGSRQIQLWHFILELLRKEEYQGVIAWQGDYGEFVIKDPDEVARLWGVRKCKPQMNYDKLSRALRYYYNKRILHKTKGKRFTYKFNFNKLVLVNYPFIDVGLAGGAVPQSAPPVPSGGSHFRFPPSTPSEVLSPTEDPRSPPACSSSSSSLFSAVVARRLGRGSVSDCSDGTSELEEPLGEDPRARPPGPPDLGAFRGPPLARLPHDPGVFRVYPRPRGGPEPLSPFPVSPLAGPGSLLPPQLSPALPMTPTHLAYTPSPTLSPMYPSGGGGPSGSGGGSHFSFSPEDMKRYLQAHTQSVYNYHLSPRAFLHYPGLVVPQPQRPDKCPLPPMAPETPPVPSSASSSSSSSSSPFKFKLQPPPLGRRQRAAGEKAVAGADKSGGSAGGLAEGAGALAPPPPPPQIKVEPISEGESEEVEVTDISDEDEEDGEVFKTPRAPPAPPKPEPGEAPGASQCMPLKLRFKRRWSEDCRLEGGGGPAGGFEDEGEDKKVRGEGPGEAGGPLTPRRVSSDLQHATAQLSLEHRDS
# In short: as §1
# ETV3L = biological target: T2, ETV3L (Homo sapiens, UniProt Q6ZN32 1-361)
# T2 sequence: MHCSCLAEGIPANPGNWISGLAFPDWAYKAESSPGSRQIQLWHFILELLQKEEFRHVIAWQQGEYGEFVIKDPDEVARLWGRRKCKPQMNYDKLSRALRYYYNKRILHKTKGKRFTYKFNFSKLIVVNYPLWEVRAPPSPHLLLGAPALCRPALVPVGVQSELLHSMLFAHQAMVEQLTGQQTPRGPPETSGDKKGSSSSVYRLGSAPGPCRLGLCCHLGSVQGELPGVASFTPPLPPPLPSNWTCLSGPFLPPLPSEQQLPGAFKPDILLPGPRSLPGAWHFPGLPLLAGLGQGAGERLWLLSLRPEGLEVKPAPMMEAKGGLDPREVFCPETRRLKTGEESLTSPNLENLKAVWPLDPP
# In short: as §1
# ETS2 = biological target: T3, ETS2 (Homo sapiens, UniProt P15036 1-469)
# T3 sequence: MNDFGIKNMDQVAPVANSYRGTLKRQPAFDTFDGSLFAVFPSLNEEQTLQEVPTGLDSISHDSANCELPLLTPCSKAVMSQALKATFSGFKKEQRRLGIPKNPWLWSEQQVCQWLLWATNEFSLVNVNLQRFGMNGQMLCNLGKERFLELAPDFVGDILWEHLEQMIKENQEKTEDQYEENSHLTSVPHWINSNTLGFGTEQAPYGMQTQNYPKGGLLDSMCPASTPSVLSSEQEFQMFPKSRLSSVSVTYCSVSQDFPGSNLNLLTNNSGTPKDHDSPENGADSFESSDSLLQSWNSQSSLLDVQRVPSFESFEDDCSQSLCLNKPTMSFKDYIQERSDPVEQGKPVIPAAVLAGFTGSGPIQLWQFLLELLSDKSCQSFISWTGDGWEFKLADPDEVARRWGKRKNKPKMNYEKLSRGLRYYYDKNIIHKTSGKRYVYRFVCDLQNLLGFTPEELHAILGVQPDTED
# In short: as §1
# SPDEF = biological target: T4, SPDEF (Homo sapiens, UniProt O95238 1-335)
# T4 sequence: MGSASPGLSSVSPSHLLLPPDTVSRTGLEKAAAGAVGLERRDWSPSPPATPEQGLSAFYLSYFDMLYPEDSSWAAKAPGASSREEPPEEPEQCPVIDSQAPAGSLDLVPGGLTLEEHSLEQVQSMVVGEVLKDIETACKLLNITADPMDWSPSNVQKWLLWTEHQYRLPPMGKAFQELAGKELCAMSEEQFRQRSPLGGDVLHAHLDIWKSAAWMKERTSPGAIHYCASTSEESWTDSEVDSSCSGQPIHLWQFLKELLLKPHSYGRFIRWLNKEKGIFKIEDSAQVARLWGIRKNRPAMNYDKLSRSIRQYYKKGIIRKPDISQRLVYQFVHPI
# In short: as §1
# ETV7 = biological target: T5, ETV7 (Homo sapiens, UniProt Q9Y603 1-341)
# T5 sequence: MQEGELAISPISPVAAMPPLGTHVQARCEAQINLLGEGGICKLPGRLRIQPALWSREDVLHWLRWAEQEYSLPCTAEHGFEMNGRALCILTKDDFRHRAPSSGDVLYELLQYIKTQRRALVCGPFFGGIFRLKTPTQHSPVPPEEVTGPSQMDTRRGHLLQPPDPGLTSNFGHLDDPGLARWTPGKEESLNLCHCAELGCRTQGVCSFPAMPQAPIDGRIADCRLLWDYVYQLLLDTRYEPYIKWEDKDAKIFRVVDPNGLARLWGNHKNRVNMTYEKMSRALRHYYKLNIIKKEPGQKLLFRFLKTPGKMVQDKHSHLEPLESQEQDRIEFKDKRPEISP
# In short: as §1
# ELF5 = biological target: T6, ELF5 (Homo sapiens, UniProt Q9UKW6-2 1-255)
# T6 sequence: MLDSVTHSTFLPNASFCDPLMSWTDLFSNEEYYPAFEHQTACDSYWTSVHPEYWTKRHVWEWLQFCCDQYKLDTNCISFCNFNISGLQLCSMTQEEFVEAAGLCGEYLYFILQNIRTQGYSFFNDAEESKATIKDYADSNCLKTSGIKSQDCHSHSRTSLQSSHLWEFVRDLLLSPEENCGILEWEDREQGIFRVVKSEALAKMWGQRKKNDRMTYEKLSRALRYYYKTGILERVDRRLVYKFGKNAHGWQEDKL
# In short: as §1
# ETV3 = biological target: T7, ETV3 (Homo sapiens, UniProt P41162-2 1-143)
# T7 sequence: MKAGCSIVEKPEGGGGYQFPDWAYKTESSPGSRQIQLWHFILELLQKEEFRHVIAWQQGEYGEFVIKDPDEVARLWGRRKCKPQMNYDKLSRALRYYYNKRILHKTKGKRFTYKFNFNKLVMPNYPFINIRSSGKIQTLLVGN
# In short: as §1
# ETV6 = ETV6 (Homo sapiens, UniProt P41212 1-452)
# ETV6, sequence (P41212 whole entry): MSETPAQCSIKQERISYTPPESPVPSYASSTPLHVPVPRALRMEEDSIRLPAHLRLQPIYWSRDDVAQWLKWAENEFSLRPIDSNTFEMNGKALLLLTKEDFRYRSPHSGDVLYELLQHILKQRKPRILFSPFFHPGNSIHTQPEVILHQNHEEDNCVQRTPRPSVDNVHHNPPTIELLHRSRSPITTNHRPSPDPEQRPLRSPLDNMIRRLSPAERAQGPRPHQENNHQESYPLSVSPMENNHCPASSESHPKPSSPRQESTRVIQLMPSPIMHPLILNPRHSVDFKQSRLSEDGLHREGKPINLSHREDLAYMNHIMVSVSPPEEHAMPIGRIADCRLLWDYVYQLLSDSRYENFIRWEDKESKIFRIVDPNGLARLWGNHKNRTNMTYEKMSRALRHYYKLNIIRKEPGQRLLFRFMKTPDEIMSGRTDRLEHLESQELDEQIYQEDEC
# In short: as §1
sequence,measurement,setting,value
ATCGCC,binding signal,ETV1,"1.32 fold enrichment (6-mer frequency, TF over GST control)"
same,binding signal,ERF,"1.27 fold enrichment (6-mer frequency, TF over GST control)"
same,binding signal,ETV3L,"1.32 fold enrichment (6-mer frequency, TF over GST control)"
same,binding signal,ETS2,"1.3 fold enrichment (6-mer frequency, TF over GST control)"
same,binding signal,SPDEF,"1.12 fold enrichment (6-mer frequency, TF over GST control)"
same,binding signal,ETV7,"1.03 fold enrichment (6-mer frequency, TF over GST control)"
same,binding signal,ELF5,"1.25 fold enrichment (6-mer frequency, TF over GST control)"
same,binding signal,ETV3,"1.14 fold enrichment (6-mer frequency, TF over GST control)"
same,binding signal,ETV6,"1.28 fold enrichment (6-mer frequency, TF over GST control)"
